The record followed here is the supplement of paper PMC10981050.

Structures can show the parent of a compound that is named as a salt.

One test concerns MARIMO. Put plainly: cell viability relative to vehicle control; higher = less cytotoxic. The note with it: 10 µM; SRSF2 genotype: SRSF2 P95H/wt. A digest of the protocol: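 Screening covered the Selleck bioactive, kinase and epigenetic probe libraries, less identity-inconsistent compounds, on CRISPR-edited mutant clones and isogenic wild-type clones of four leukaemia lines. Cells, at 2000 per well in 50 µL medium, received a single 10 µM acoustically dispensed dose. After 48 h the supernatant was removed and CellTiter-Glo luminescence was read. Viability was analysed in Genedata Screener as percent of the on-plate vehicle control.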
On to `COc1ccc(CCCOC(Cn2ccnc2)c2ccc(OC)cc2)cc1` (stereo not given), for which the cell viability (commonly a read-out of living cells in per cent, often relative to untreated cells) was 13.8%.

Turning to `COC(=O)N[C@H](C(=O)N1CCC[C@H]1C(=O)Nc1ccc([C@@H]2CC[C@@H](c3ccc(NC(=O)[C@@H]4CCCN4C(=O)[C@@H](NC(=O)OC)C(C)C)cc3)N2c2ccc(C(C)(C)C)cc2)cc1)C(C)C` [Ombitasvir(ABT-267)], the cell viability came out at 89.8%.

As to `CC1=CC(=O)c2ccccc2C1=O` [Menadione], the cell viability was 98.9%.

Turning to `COc1cc(F)c(C(C)C)cc1-c1ccc(C(F)(F)F)cc1CN1C(=O)O[C@H](c2cc(C(F)(F)F)cc(C(F)(F)F)c2)[C@@H]1C` [Anacetrapib (MK-0859)], the cell viability is 91.2%.

Turning to `CN(CC(=O)N(Cc1ccc(C2CCCCC2)cc1)c1ccc(C(=O)O)cc1)S(=O)(=O)c1c(F)c(F)c(F)c(F)c1F`, the cell viability was 10.3%.

Take `C#C[C@]1(O)CC[C@H]2[C@@H]3CCC4=CC(=O)CC[C@@H]4[C@H]3C(=C)C[C@@]21CC` [Etonogestrel]: the cell viability came to 78.6%.

As for `O=C(N/N=C/c1ccc(O)c(O)c1)c1cc2ccccc2cc1O` [Dynasore], the cell viability came out at 72.8%.

`CC(C)Oc1ccc2c(=O)c(-c3ccccc3)coc2c1` [Ipriflavone]: the cell viability was 85.2%.

Turning to `CNC(=O)c1ccccc1Sc1ccc2c(/C=C/c3ccccn3)n[nH]c2c1` [Axitinib], the cell viability stood at 57%.

Consider `CC1=C(C(=O)Nc2ccc3[nH]ncc3c2)C(c2ccc(F)cc2)NC(=O)N1` (stereo not given), for which the cell viability came out at 102%.

Still in this test, the particulars now being: 10 µM; SRSF2 genotype: SRSF2 wt/wt.
As to `O=C(O)c1cc(=O)c2c(OCC(O)COc3cccc4oc(C(=O)O)cc(=O)c34)cccc2o1` [Disodium Cromoglycate], the cell viability was 98.5%.

For the compound `Nc1nc2c(ncn2[C@@H]2O[C@H](CO)[C@@H](O)[C@H]2O)c(=O)[nH]1` [Guanosine], the cell viability came to 103%.

For `CN(C/C=C/C#CC(C)(C)C)Cc1cccc2ccccc12` [Terbinafine], the cell viability was 108%.

With `NCC(=O)CCC(=O)O` [5-Aminolevulinic acid hydrochloride], the cell viability came to 101%.

With `CN(C)CC(c1ccc(O)cc1)C1(O)CCCCC1` (stereo not given) [Desvenlafaxine], the cell viability is 102%.

For the compound `COc1cc(O)c2c(=O)cc(-c3ccc(O)c(O)c3)oc2c1` [Hydroxygenkwanin], the cell viability turned out to be 69.4%.

Regarding `C[C@H](CC[C@@H](O[C@@H]1O[C@H](CO[C@@H]2O[C@H](CO)[C@@H](O)[C@H](O)[C@H]2O)[C@@H](O)[C@H](O)[C@H]1O[C@@H]1O[C@H](CO)[C@@H](O)[C@H](O)[C@H]1O)C(C)(C)O)[C@H]1CC[C@@]2(C)[C@@H]3CC=C4[C@@H](CC[C@H](O[C@@H]5O[C@H](CO[C@@H]6O[C@H](CO)[C@@H](O)[C@H](O)[C@H]6O)[C@@H](O)[C@H](O)[C@H]5O)C4(C)C)[C@]3(C)[C@H](O)C[C@]12C` [Mogroside V], the cell viability is 104%.

On to `COC(=O)c1ccc2c(c1)[nH]c1ncnc(NCCCN3CCCCC3)c12`, for which the cell viability worked out at 49%.

Turning to `O=C(CSc1nc2c(c(=O)n1-c1ccccc1)SCC2)Nc1ccc(-c2ccccc2)cn1`, the cell viability amounted to 98.2%.

`COc1cc2c(cc1OC(C)C)[C@H](c1ccc(Cl)cc1)N(c1ccc(N(C)C[C@H]3CC[C@H](N4CCN(C)C(=O)C4)CC3)cc1)C(=O)C2`: the cell viability stood at 71.8%.

Take `O=C(O)Cn1nnc(-c2cc(N3CCC(Oc4cc(F)ccc4Br)CC3)no2)n1`: the cell viability amounted to 104%.

As for `CCCCCCCCCCCCCCCC(=O)O[C@@H]1[C@@H](O)[C@@H](O)[C@@H]([C@H](NC(=O)[C@@H]2C[C@@H](CCC)CN2C)[C@H](C)Cl)O[C@@H]1SC` [Clindamycin palmitate HCl], the cell viability amounted to 108%.

For the compound `O=C(/C=C/c1ccccc1)OCc1ccccc1` [Benzyl cinnamate], the cell viability was determined as 99.6%.

Turning to `O=S(=O)(c1ccccc1)c1cnc2c(N3CCNCC3)cccc2c1`, the cell viability was 95%.

As for `CCn1cc(C(=O)O)c(=O)c2cc(F)c(N3CCNCC3)cc21` [Norfloxacin (Norxacin)], the cell viability was 95.5%.

Consider `C[C@@H]1CC[C@@]2(OC1)O[C@H]1C[C@H]3[C@@H]4CC=C5C[C@@H](O[C@@H]6O[C@H](CO)[C@@H](O)[C@H](O)[C@H]6O[C@@H]6O[C@@H](C)[C@H](O)[C@@H](O)[C@H]6O)CC[C@]5(C)[C@H]4CC[C@]3(C)[C@@]1(O)[C@@H]2C` [Polyphyllin VI], for which the cell viability came to 0.84%.

In the case of `Cc1ccnc(NS(=O)(=O)c2ccc(N)cc2)n1` [Sulfamerazine], the cell viability turned out to be 104%.

Regarding `COC(=O)c1ccco1` [Methyl furan-2-carboxylate], the cell viability amounted to 99.5%.

Regarding `COc1cc2c(cc1O)C[C@H]1c3cc(O)c(OC)cc3CC[N+]1(C)C2` (stereo not given in full) [Phellodendrine chloride], the cell viability amounted to 95.6%.

With `COc1cc2c(Nc3ccc(NC(=O)c4ccccc4)cc3)ncnc2cc1OCCCN1CCOCC1`, the cell viability is 72%.

Consider `CC(C)c1ccc(C=O)cc1` [4-Isopropylbenzaldehyde], for which the cell viability is 99.9%.

As to `C[C@]12CC[C@@H]3c4ccc(O)cc4CC[C@H]3[C@@H]1CC[C@@H]2O` [Estradiol], the cell viability turned out to be 90.2%.

Regarding `CC[C@@H](CO)NCCN[C@@H](CC)CO` [Ethambutol HCl], the cell viability was determined as 112%.

Regarding `O=C(O)C(Cc1c[nH]c2ccccc12)N1C(=O)c2ccccc2C1=O` (stereo not given), the cell viability was 104%.

`Cc1nc(-c2cn3c(n2)-c2ccc(-c4cnn(C(C)(C)C(N)=O)c4)cc2OCC3)n(C(C)C)n1`: the cell viability turned out to be 42%.

Regarding `COc1cc2nccc(Oc3ccc(NC(=O)C4(C(=O)Nc5ccc(F)cc5)CC4)cc3)c2cc1OC`, the cell viability turned out to be 66.8%.

As to `O=C1c2c(O)cc(O)cc2O[C@H](c2cc(O)c(O)c(O)c2)[C@H]1O` [Dihydromyricetin (Ampeloptin)], the cell viability was 110%.

For `NC(=O)/C(=C/n1cnc(-c2cc(C(F)(F)F)cc(C(F)(F)F)c2)n1)c1cncnc1`, the cell viability stood at 17.5%.

Consider `O=C(c1ccccc1)c1ccc2nc(NC(=O)c3csc(C4CCN(c5ncnc6ccsc56)CC4)n3)[nH]c2c1`, for which the cell viability was found to be 37.5%.

`C[C@H]1C[C@H]2[C@@H]3CCC4=CC(=O)C=C[C@]4(C)[C@H]3C(=O)C[C@]2(C)[C@@]1(O)C(=O)CO` [Betapar (Meprednisone)]: the cell viability turned out to be 106%.

With `COc1ccc(CCCOC(Cn2ccnc2)c2ccc(OC)cc2)cc1` (stereo not given), the cell viability amounted to 14.8%.

For `COC(=O)N[C@H](C(=O)N1CCC[C@H]1C(=O)Nc1ccc([C@@H]2CC[C@@H](c3ccc(NC(=O)[C@@H]4CCCN4C(=O)[C@@H](NC(=O)OC)C(C)C)cc3)N2c2ccc(C(C)(C)C)cc2)cc1)C(C)C` [Ombitasvir(ABT-267)], the cell viability worked out at 96.3%.

In the case of `CC1=CC(=O)c2ccccc2C1=O` [Menadione], the cell viability came out at 93.1%.

For `COc1cc(F)c(C(C)C)cc1-c1ccc(C(F)(F)F)cc1CN1C(=O)O[C@H](c2cc(C(F)(F)F)cc(C(F)(F)F)c2)[C@@H]1C` [Anacetrapib (MK-0859)], the cell viability came to 105%.

Take `CN(CC(=O)N(Cc1ccc(C2CCCCC2)cc1)c1ccc(C(=O)O)cc1)S(=O)(=O)c1c(F)c(F)c(F)c(F)c1F`: the cell viability stood at 2.43%.

Regarding `C#C[C@]1(O)CC[C@H]2[C@@H]3CCC4=CC(=O)CC[C@@H]4[C@H]3C(=C)C[C@@]21CC` [Etonogestrel], the cell viability amounted to 88.8%.

For `O=C(N/N=C/c1ccc(O)c(O)c1)c1cc2ccccc2cc1O` [Dynasore], the cell viability came out at 78.7%.

For `CC(C)Oc1ccc2c(=O)c(-c3ccccc3)coc2c1` [Ipriflavone], the cell viability worked out at 88.1%.

On to `CNC(=O)c1ccccc1Sc1ccc2c(/C=C/c3ccccn3)n[nH]c2c1` [Axitinib], for which the cell viability turned out to be 65.2%.

Consider `CC1=C(C(=O)Nc2ccc3[nH]ncc3c2)C(c2ccc(F)cc2)NC(=O)N1` (stereo not given), for which the cell viability was 99.9%.
